Shiga inhibitor = A qHTS for Small Molecule Inhibitors of Shiga Toxin; Vero cells, Shiga toxin protein synthesis inhibition reporter; inhibition, % at 38.7 µM; 290,000 tested, 9.2% active; in the data active = inhibition mostly above about 28%, no sharp cut-off; inactive = mostly below about 43%; also: 0% is about no effect
CHX counter = Cycloheximide Counterscreen for Small Molecule Inhibitors of Shiga Toxin; cell reporter, cycloheximide protein synthesis inhibition counterscreen; max response, %; 300,000 tested, 12% active; in the data active = max response mostly above about 13%, no sharp cut-off; inactive = mostly below about 14%; also: read at 38.3 µM for the half of the compounds with a filed dose; 0% is about no effect
HCV inhibitor = qHTS Assay for Inhibitors of Hepatitis C Virus (HCV); Huh7.5.1 HCVcc-Cre infection, luciferase reporter, 44 h; AID 651820, 2012; 340,000 tested, 3.4% active; Potency, µM (series often up to 41.8 µM), for inactives: at the highest dose activity change, negative = inhibition, usual class: inhibitors; also: potency is read from the fitted curve at half-maximal effect; % is scaled to controls: 0 for no effect and ±100 for the full control effect
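Cells seeded at 1,000/well and cultured 4 h, then compounds added followed by HCVcc-Cre virus (~0.5 moi). After 44 h further culture, luciferase substrate was added, plates held 15 min at room temperature, and luminescence read for 15 sec.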
Pf growth 48h = Primary qHTS for delayed death inhibitors of the malarial parasite plastid, 48 hour incubation; P. falciparum luciferase growth in erythrocytes, 48 h; Potency, µM (highest dose often 28.7 µM), for the others: at the highest dose activity change, negative = inhibition, most hits filed as inhibitors; 310,000 tested, 5.9% active; AID 504832, 2011; also: potency is read from the fitted curve at half-maximal effect; % is scaled to controls: 0 for no effect and ±100 for the full control effect
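Compounds are pin-transferred into medium, infected erythrocytes (2% hematocrit, 0.1% parasitemia final) are added, and plates sit one parasite generation at 37 C in 5% CO2. Detection reagent is then added and luminescence measured.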
Pf growth 96h = Primary qHTS for delayed death inhibitors of the malarial parasite plastid, 96 hour incubation; P. falciparum luciferase reporter growth, 96 h; Potency, µM (doses to about 28.7 µM), inactives show at the top dose activity change, negative = inhibition, actives largely listed as inhibitors; 320,000 tested, 6.9% active; AID 504834, 2011; also: potency is read from the fitted curve at half-maximal effect; % is scaled to controls: 0 for no effect and ±100 for the full control effect
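Compounds incubated with erythrocytes infected by luciferase-expressing P. falciparum (2% hematocrit, 0.05% parasitemia final) for 96 hours, 37 C in 5% CO2. Growth inhibition scored as decreased luciferase luminescence.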
AMA1 RON2 block = qHTS for Inhibitors of AMA1-RON; Towards Development of Antimalarial Drug Lead: Primary Screen; Plasmodium falciparum AMA1 (3D7) - RON2 peptide interaction; AlphaScreen AMA1-biotinylated RON2 peptide binding; Potency, µM (titrated, usually from 58.2 µM), for the others: top-dose activity change, negative = inhibition, usual class: inhibitors; 360,000 tested, 0.2% active; AID 720542, 2013;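 also: potency is read from the fitted curve at half-maximal effect; 0% = vehicle wells and -100% = peptide control; nearly all actives have a fitted effect of over 45% in size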
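AMA1 (3D7) with his tag at 25 nM final met compounds first, then biotinylated RON2 peptide at 25 nM; detection used donor plus acceptor beads, 10 µg/mL apiece, read by AlphaScreen after 30 min at room temperature.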
* = called active by the depositor; ? = inconclusive; . = not tested or not shown; + = active, no number; ! = a repeat was not active; [ ] = remark or other dose. Rows were chosen to be rich in hits. Some 21% of all compounds tested hit in one or more screens of this group. Unless noted, calls follow the shape of the dose curve; as a rule, active = well fitted curve in the direction sought with a large enough effect; inconclusive = small, poorly fitted or top-dose-only effect, or another doubt; inactive = no such curve, though single readings can be large; an effect the other way counts as inactive or inconclusive.

SMILES	Shiga inhibitor	CHX counter	HCV inhibitor	Pf growth 48h	Pf growth 96h	AMA1 RON2 block
O=C(CCc1ccccc1)NNC(=O)Nc1cccc(Cl)c1	36.5	16.8*	-1.0%	-9.0%	-10.8%	97.5%
Clc1cccc(-c2ccc(-c3nc4ccccn4c3NCc3ccccc3)cc2)c1	.	.	14.1µM*	.	.	-2.0%
Cc1cc(/C=C2/NC(=O)N(Cc3ccccc3F)C2=O)c(C)n1C	-4.7	-7.4	?	10.4µM*	10.4µM*	-5.0%
Cn1c(=O)c2cn(-c3ccc4c(c3)OCCO4)cc2n(C)c1=O	61.9	67.1*	-2.2%	45.2%	?	17.4%
C/C(=N\NC(=O)COc1ccccc1F)c1cc2ccccc2o1	126.1*	47.9*	?	56.0%	-26.5%	31.9%
C=CCn1c(=O)c2ccccc2n2c(SCC(=O)Nc3sc(C(=O)N(CC)CC)c(C)c3C(=O)OCC)nnc12	-7.0	3.4	6.31µM*!	11.7µM*	0.0%	9.3%
CCOC(=O)c1nn(-c2ccc(C)cc2)c(=O)c2c(N)scc12	-4.1	1.2	?	?	.	-7.7%
COc1cc(/C=C2/C(=N)N3N=C(CC(=O)N4CCOCC4)SC3=NC2=O)ccc1OCc1ccccc1F	42.7	26.3*	18.4%	-11.6%	3.8%	21.7%
O=S(=O)(c1cccc(F)c1)N1CCN(Cc2cc3c(cc2Br)OCCO3)CC1	.	.	-3.5%	9.28µM*	?	-8.4%
COc1ccc(Cc2nnc(NC(=O)c3cccc([N+](=O)[O-])c3C)s2)cc1	51.1	6.8	-1.2%	57.4%	0.465µM*	-8.3%
CC(C)CC(O)(c1ccccc1)C(CN1CCOCC1)c1ccccc1 (centres undefined)	18.3	19.6*	5.9%	0.0%	11.4%	5.1%
CC(C)(C)NC(=O)C1Cc2ccccc2CN1 (centres undefined)	-15.4	-2.0	19.7%	?	25.3%	0.0%
Cc1ccc2c(c1)CNc1ccccc1O2	45.4	12.7*	-9.1%	.	-3.5%	-5.0%
Clc1c2c(nc3ccccc13)CCC2	-6.4	-1.9	3.0%	18.5%	-13.7%	-10.8%
CCOC(=O)C1CCCN(S(=O)(=O)c2cc3c4c(c2)CCC(=O)N4CCC3)C1 (centres undefined)	.	.	?	?	?	8.7%
N#CCOc1coc(CN2CCN(c3ccccc3)CC2)cc1=O	-5.5	-2.8	5.9%	9.5%	-17.1%	0.6%
CCNc1nc(SCCOc2ccc(Cl)cc2Cl)nc(N(C)C)n1	50.3	10.0	?	?	?	11.0%
O=C(CCNC(=O)c1ccc([N+](=O)[O-])cc1)Nc1ccc(F)cc1F	19.9	13.5	9.7%	25.0%	58.3%	-1.7%
O=C(NCc1ccccc1)C1c2ccccc2OCC(=O)N1CC(F)(F)F (centres undefined)	.	.	.	.	.	13.2%
O=C(Cc1ccc(Cl)cc1)N1CCN(c2ccc(F)cc2)CC1	-5.3	4.0	-76.3%	-18.4%	7.1%	0.0%
CCOC(=O)c1cc2c(=O)n3ccccc3nc2n(CCOC)c1=NC(=O)C(C)(C)C	-9.3	-7.3	?	23.0%	-11.4%	13.5%
CCOc1ccc(-c2c(=O)n(OCc3nc4ccccc4[nH]3)c3ccccc3[n+]2[O-])cc1	31.6*	19.3	-19.8%	-26.8%	?	-6.3%
COc1ccc(CCNC(=O)c2cc(S(=O)(=O)N3CCOCC3)cn2C)cc1OC	-6.3	0.9	-17.2%	17.4%	7.38µM*	0.0%
O=C(COC(=O)COc1ccc(Br)cc1)NNC(=O)c1ccccc1	.	.	-3.3%	.	.	8.5%
O=C1c2ccccc2C(=O)N1OCc1ccccc1[N+](=O)[O-]	81.9	24.4*	3.5%	-2.9%	1.2%	11.9%
SMILES	Shiga inhibitor	CHX counter	HCV inhibitor	Pf growth 48h	Pf growth 96h	AMA1 RON2 block
COc1cc(/C=N\NC(=O)CC(=O)NCCc2ccccc2)ccc1O	-4.3	0.7	?	-0.9%	10.4µM*	-3.8%
Cc1ccc(S(=O)(=O)c2nc(/C=C/c3ccccc3)oc2N2CCC(C(N)=O)CC2)cc1	.	.	.	.	.	-7.5%
Cc1ccc(C)c(CC(=O)N2CCCC(c3cc(C(=O)NCc4ccccc4)no3)C2)c1 (centres undefined)	.	.	.	.	.	-11.5%
Cc1ccccc1OCCCCCNCCO	-4.3	0.6	?	-7.4%	.	6.9%
O=C(NC1CCCCC1)c1csnn1	.	.	24.2%	.	.	0.8%
CN(CC(=O)N1CCN(c2ccccn2)CC1)S(=O)(=O)c1ccccc1	49.9*	43.1*	12.0%	35.6%	1.4%	6.6%
Cn1c(=O)c2cc(NC(=O)CCc3ccc4c(c3)OCO4)ccc2n1Cc1ccc(F)cc1	.	.	.	.	.	-4.2%
O=c1[nH]c2cc(Cl)cc([N+](=O)[O-])c2c2ccc(Cl)cc12	.	.	.	.	.	-14.1%
Cc1cccnc1NC(=O)Nc1cccc(Cl)c1	59.5*	13.3	1.1%	181.1%	?	-4.7%
CCC(=O)N1CCc2cc(Br)cc(S(=O)(=O)N3CCCC(C(=O)NC(C)(C)C)C3)c21 (centres undefined)	21.1	12.8	-4.1%	1.17µM*	?	0.0%
COc1cc(NC(=O)c2ccnnc2)cc(C(=O)Nc2cccc(C(F)(F)F)c2)c1	10.9	0.7	?	9.28µM*	4.15µM*	-8.3%
CCCCN1C(C(=O)Nc2ncccn2)=C(O)c2ccccc2S1(=O)=O	-5.5	-1.1	-0.5%	10.1%	24.1%	-12.3%
CC(=O)c1ccc(-c2ccc(C(=O)Nc3nc(C)c(C(C)=O)s3)o2)cc1	.	.	-9.8%	36.3%	-6.3%	-5.3%
CC(=O)Nc1ccc(-c2ccnc3c2CC(C)(C(=O)NCc2ccco2)O3)cc1 (centres undefined)	.	.	.	.	.	-2.9%
CCN(CC(=O)NCc1cccs1)CC(=O)Nc1ccccc1C	.	.	10.3%	5.6%	?	7.5%
C=CCN=C1S/C(=C\N(C)C)C(=O)N1S(=O)(=O)c1ccc(C)cc1	.	.	-4.2%	.	.	-5.5%
COc1ccc(C(N)c2csc(Nc3ccc(S(C)(=O)=O)cc3)n2)cc1 (centres undefined)	.	.	.	.	.	79.5%

Screening data (PubChem BioAssay)
